A short description of experiment [1]: NCI Yeast Anticancer Drug Screen. Data for the rad50 strain (AID 155).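 Also: 0% = growth of vehicle-only cultures of the same strain.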 The settings on record: S. cerevisiae rad50 strain growth inhibition; at 50.0 µM; active compounds read high. Summed up:
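DNA repair mutant yeast, compound exposure, growth read-out; inhibition is taken relative to vehicle.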

Experiment [2] is described as follows: NCI Yeast Anticancer Drug Screen. Data for the mec2-1 strain (AID 157). As to conditions: S. cerevisiae mec2-1 strain, at 50.0 µM, active compounds read high. The gist of the method:
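Growth inhibition is read against vehicle-treated controls after compound exposure of the mec2-1 yeast strain, which is defective in DNA damage repair or cell cycle control.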

Experiment [3] is described as follows: NCI Yeast Anticancer Drug Screen. Data for the sgs1 mgt1 strain (AID 161).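 Also: 0% = growth of cultures given vehicle only.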 The settings on record: S. cerevisiae sgs1 mgt1 strain, at 50.0 µM, active compounds read high. The gist of the method: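 This yeast growth screen uses a strain with defined DNA-repair lesions; compound-treated growth is compared with vehicle-treated growth.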
Experiment [4] is described as follows: NCI Yeast Anticancer Drug Screen. Data for the cln2 rad14 strain (AID 165).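 Also: 0% = growth equal to vehicle treated cultures.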 The settings on record: S. cerevisiae cln2 rad14 strain, at 50.0 µM, active compounds read high. Summed up:
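Growth inhibition, relative to vehicle-treated controls, is the read-out. The test organism is a yeast strain with defined genetic alterations, cln2 rad14.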

The nature of experiment [5]: NCI Yeast Anticancer Drug Screen. Data for the bub3 strain (AID 167). As to conditions: S. cerevisiae bub3 mutant strain, at 50.0 µM, active compounds read high. Summed up:
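In this screen, a yeast mutant lacking normal mitotic checkpoint function is challenged with compound. Relative growth versus vehicle gives the inhibition value.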

Experiment [6] is described as follows: NCI Yeast Anticancer Drug Screen. Data for the mlh1 rad18 strain (AID 175). As to conditions: S. cerevisiae mlh1 rad18 strain growth inhibition; at 50.0 µM; active compounds read high. The gist of the method: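 Cells of a genetically altered yeast strain, deficient in DNA damage repair, were treated with compound. Their growth was then compared with that of vehicle-treated cultures to give inhibition.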

The panel holds about 79,000 compounds, 15% with a hit somewhere; the sample as a whole holds those more often. Values without a mark were called inactive. Calls of active or inactive are those of the source. Rule as the data show it: active = growth inhibition above about 70%; inactive = the rest.

Consider `CNC(=O)NC1C(CO)OC2OC(C)(C)OC21` (stereo not given), for which the growth inhibition in experiment [1] was 6.5%; in experiment [2], 5.25%; in experiment [3] it was 10.4%; in experiment [4], -35.3%; in experiment [5], -9.85%; in experiment [6] it was 2.55%.
With `CC(C)(C)OC(=O)N(CCNS(=O)(=O)c1cccc2cnccc12)CCC(=O)ON1C(=O)CCC1=O`, the growth inhibition in experiment [1] is 4.7%; in experiment [2], -0.2%; in experiment [3], 17.8%; in experiment [4], 14.7%; in experiment [5] it was 23.3%; in experiment [6] it was 6.35%.
Consider `COc1cc(/C=N/NC2=NCCCN2)ccc1O`, for which the growth inhibition is 28.7% in experiment [1]; 13.2% in experiment [2]; 7.75% in experiment [3]; -16.2% in experiment [4]; 0.7% in experiment [5]; 17.4% in experiment [6].
As for `COc1cccc2c(NCCCCCO[N+](=O)[O-])cc[n+](C)c12`, the growth inhibition was 25.7% in experiment [1]; -24.4% in experiment [2]; 9.85% in experiment [3]; 8.7% in experiment [4]; 16.6% in experiment [5]; 29.1% in experiment [6].
For `CCOC(=O)/C(=C\c1cccc(F)c1)C(C)=O`, the growth inhibition was 20.6% in experiment [1]; 15.3% in experiment [2]; 7.05% in experiment [3]; -4.9% in experiment [4]; 13.7% in experiment [5]; 41.5% in experiment [6].
Take `CC1=NOC2(C1)/C(=N/O)CCC/C2=N\O` (stereo not given): the growth inhibition in experiment [1] is -3.65%; in experiment [2], -25.1%; in experiment [3] it was -1.5%; in experiment [4] it was 20.9%; in experiment [5] it was -11.6%; in experiment [6], 0.45%.
On to `O=C(OCc1ccccc1CN1CCOCC1)c1ccccc1`, for which the growth inhibition in experiment [1] is 2.55%; in experiment [2] it was 16.4%; in experiment [3], 9.5%; in experiment [4], -11.9%; in experiment [5], -15.8%; in experiment [6] it was 8.3%.
Consider `Cc1cn(C2CC(O)C(CO)O2)c(=O)nc1N1CCCC1` (stereo not given), for which the growth inhibition in experiment [1] was -4.2%; in experiment [2], -7.4%; in experiment [3], -12.9%; in experiment [4] it was -8.55%; in experiment [5], -0.4%; in experiment [6] it was 0.55%.
Regarding `O=c1[nH]c2nc3ccccc3c(=O)n2/c1=C/c1cccs1`, the growth inhibition is 28.9% in experiment [1]; 2.2% in experiment [2]; 4.4% in experiment [3]; 20.6% in experiment [4]; 14.3% in experiment [5]; -15.8% in experiment [6].
As for `CCCC1C(CC)C(NC)C(C#N)(C#N)C1(C#N)C#N` (stereo not given), the growth inhibition was 7.05% in experiment [1]; 38.9% in experiment [2]; 8.95% in experiment [3]; 26.3% in experiment [4]; 8.3% in experiment [5]; 7.25% in experiment [6].
In the case of `O=c1[nH]nc(SCc2ccccc2)c(=O)[nH]1`, the growth inhibition is -18.1% in experiment [1]; -3.5% in experiment [2]; -16.6% in experiment [3]; -5.8% in experiment [4]; 0% in experiment [5]; -18.9% in experiment [6].
Regarding `O=C1C=C(c2ccccc2)CSC1`, the growth inhibition in experiment [1] was 3.7%; in experiment [2], -10.1%; in experiment [3], -9.45%; in experiment [4], -79.3%; in experiment [5], -8.75%; in experiment [6], -4.85%.
With `OCCN(Cc1ccccc1)C(c1ccccc1)c1ccccc1`, the growth inhibition in experiment [1] is 98.8% (active); in experiment [2], 98.9% (active); in experiment [3], 98.8% (active); in experiment [4], 98.4% (active); in experiment [5], 98.5% (active); in experiment [6] it was 98.9% (active).
Consider `COc1ccc(C(c2cc3c(cc2O)OCO3)N2CCN(C(c3cc4c(cc3O)OCO4)c3ccc(OC)cc3OC)CC2)c(OC)c1` (stereo not given), for which the growth inhibition in experiment [1] was -15.1%; in experiment [2], 1.55%; in experiment [3] it was 30.2%; in experiment [4], 23.1%; in experiment [5], -11.9%; in experiment [6] it was 3.45%.
In the case of `Cc1ccc(Cl)cc1NC(=O)Nc1cccc(C(F)(F)F)c1`, the growth inhibition in experiment [1] is 3.3%; in experiment [2], 25.5%; in experiment [3], 14.2%; in experiment [4], -5.4%; in experiment [5] it was 37.1%; in experiment [6] it was 8.95%.
With `CC(=O)OCC(=O)[C@@]1(O)CC[C@H]2[C@@H]3C[C@H](C)C4=CC(=O)C=C[C@]4(C)[C@@]3(Br)[C@@H](O)C[C@@]21C`, the growth inhibition in experiment [1] is 30.9%; in experiment [2], 7.75%; in experiment [3] it was 38.3%; in experiment [4] it was 35.9%; in experiment [5], 1.35%; in experiment [6] it was -9.1%.
Take `Cn1c2c(c3ccccc31)CC1c3c(c4ccccc4n3C)CC21` (stereo not given): the growth inhibition is -79% in experiment [1]; -51% in experiment [2]; -49% in experiment [3]; -26.2% in experiment [4]; -18.6% in experiment [5]; -45.4% in experiment [6].
With `Nc1ccc(-c2nc3ccccc3[nH]2)cc1`, the growth inhibition in experiment [1] is -2.55%; in experiment [2], 17.8%; in experiment [3], 3.1%; in experiment [4] it was 9%; in experiment [5] it was 18.9%; in experiment [6], -0.8%.
With `CN(Cc1ccccc1)C(OCc1ccccc1)c1ccccc1` (stereo not given), the growth inhibition in experiment [1] was 3.15%; in experiment [2], -13%; in experiment [3] it was 10.1%; in experiment [4] it was -8.3%; in experiment [5], 20.4%; in experiment [6] it was 5.4%.
Take `Cn1c(=O)cc(CCl)c2ccccc21`: the growth inhibition in experiment [1] is 26.9%; in experiment [2], 26.6%; in experiment [3], 44%; in experiment [4] it was 28.4%; in experiment [5], 31.7%; in experiment [6], 52%.

Values taken from PubChem BioAssay (NCI).
